Shiga inhibitor: Shiga toxin inhibition; 290,000 compounds, 9.2% hits; Vero cells, Shiga toxin protein synthesis inhibition reporter; AID 2315; inhibition, % at 38.7 µM; in the data active means inhibition mostly above about 28%, no sharp cut-off; inactive means mostly below about 43%
Tb PYK inh: T. brucei pyruvate kinase inhibition | TbPYK enzyme, Kinase-Glo Plus ATP luminescence, 45 min | AID 624173 | Q57TT1 | Potency, µM (highest dose often 76.8 µM), usual class: inhibitors | 410,000 compounds, 0.12% hits; further: nearly all actives have a fitted effect of over 50% in size
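Quantitative HTS: titrated library compounds versus trypanosomal pyruvate kinase in TEA buffer (pH 7.2) containing KCl, MgCl2, BSA and Tween-20. Reactions were initiated with ADP, 130 uM final. Kinase-Glo Plus luminescence was read after 45 min at RT.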
CHX counter: affects cycloheximide protein synthesis inhibition readout, counter-screen; 300,000 compounds, 12% hits; max response, %; AID 2314; cell reporter, cycloheximide protein synthesis inhibition counterscreen; in the data active means max response mostly above about 13%, no sharp cut-off; inactive means mostly below about 14%; further: read at 38.3 µM for the half of the compounds with a filed dose
LmPK inhibitor: inhibitors of Leishmania mexicana pyruvate kinase; Q27686; purified LmPK, Kinase-Glo ATP luminescence, 1 h; Potency, µM (doses to about 57.5 µM), most hits filed as inhibitors; 290,000 compounds, 0.37% hits
Target sequence (Q27686 whole entry, looked up): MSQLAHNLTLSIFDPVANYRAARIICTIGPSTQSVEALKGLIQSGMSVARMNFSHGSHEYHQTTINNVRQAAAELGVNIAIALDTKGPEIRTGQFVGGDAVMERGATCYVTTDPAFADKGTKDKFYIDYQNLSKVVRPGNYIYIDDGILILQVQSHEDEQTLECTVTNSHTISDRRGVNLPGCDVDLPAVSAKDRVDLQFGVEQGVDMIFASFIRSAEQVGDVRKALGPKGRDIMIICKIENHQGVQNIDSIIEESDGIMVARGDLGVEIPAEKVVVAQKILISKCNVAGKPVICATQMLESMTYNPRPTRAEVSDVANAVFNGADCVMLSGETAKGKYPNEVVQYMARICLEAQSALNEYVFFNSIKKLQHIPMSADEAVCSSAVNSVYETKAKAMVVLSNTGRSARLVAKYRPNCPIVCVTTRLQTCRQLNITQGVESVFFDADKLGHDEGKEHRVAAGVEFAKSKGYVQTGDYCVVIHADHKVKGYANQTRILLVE
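qHTS format; LmPK 0.1 nM; substrates PEP 0.5 mM and ADP 0.1 mM. One-hour room-temperature incubation, then coupled luciferase luminescence; 0.5 nM enzyme wells mark activation.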
RE007 growth inh: less growth of the S. pombe RE007 Vpr strain; Potency, µM (top dose mostly 92.2 µM), actives largely listed as inhibitors; 360,000 compounds, 0.21% hits; S. pombe RE007 Vpr strain, BacTiter-Glo ATP luminescence, 24 h; active means well fitted falling curve with a large enough effect; inconclusive means small, poorly fitted or top-dose-only effect; inactive means no such curve, though single readings can be large or run the other way; further: nearly all actives have a fitted effect of over 50% in size
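Fission yeast strain RE007, carrying one chromosomally integrated HIV-1 vpr copy, was seeded at OD 0.01 in PMG+AL medium with 23 nL pinned compound. After 24 h at 30 °C and 99% humidity, viability was read by BacTiter-Glo luminescence.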
Giardia FBPA inh: blocks Giardia fructose-bisphosphate aldolase activity | A8B2U2 | purified Giardia FBPA | 290,000 compounds, 0.71% hits | Potency, µM (series often up to 59.6 µM), hits mostly inhibitors; further: nearly all actives have a fitted effect of over 55% in size
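Giardia FBPA (40 nM reagent) was preincubated 10 min at RT with compound (up to 57.5 uM final), then substrate plus GAPDH/TPI/NAD/arsenate coupling system with diaphorase/resazurin was added; resorufin fluorescence (525/598 nm) was read after 20 min.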
Hits are given with their value; i = inactive; ? = inconclusive; nt = no result shown; [ ] = another dose, or the depositor's remark. This excerpt belongs to a sample that is enriched for hits. Unless noted, the call rests on the fitted dose curve; in most records, active means well fitted curve in the direction sought with a large enough effect; inconclusive means small, poorly fitted or top-dose-only effect, or another doubt; inactive means no such curve, though single readings can be large; an effect the other way counts as inactive or inconclusive.

SMILES	Shiga inhibitor	Tb PYK inh	CHX counter	LmPK inhibitor	RE007 growth inh	Giardia FBPA inh
COc1ccc(N2C(=O)c3ccccc3C2=O)cc1	55	i	19	i	i	i
COc1ccc(N2CCN(C(=O)C(=O)c3c(C)[nH]c4ccccc34)CC2)cc1	i	i	i	i	i	nt
COc1ccc(-c2cc(C(=O)NCc3cccc(C(F)(F)F)c3)[nH]n2)c(C)c1	nt	i	nt	nt	i	nt
N#CC1=C(N)NC(SCC(=O)c2ccccc2)=C(C#N)C12CCCC2	67	i	40	i	i	i
CN(C)c1cccc(C(=O)NC2CCCCCC2)c1	43	i	40	i	i	i
COc1ccc(NC(=O)c2ccccc2-c2ccccc2)cc1	i	i	i	i	i	i
CC(C)c1ccc(-c2nnn(CCC(=O)O)n2)cc1	i	i	i	i	i	i
Nc1nonc1-n1nnc(C(=O)N/N=C/c2c(Cl)cccc2Cl)c1CSC1=NCCS1	i	i	i	i	i	i
COc1ccccc1C(=O)COC(=O)/C=C/c1ccccc1	100	i	53	i	i	nt
Oc1ccc(-c2nccc(-c3ccc(F)cc3)n2)cc1	88	i	81	i	i	i
Cc1nnsc1C(=O)Oc1ccc(C(C)C)cc1	nt	i	nt	nt	nt	nt
O=C(O)C(=O)/C(=C\c1ccc([N+](=O)[O-])cc1)c1ccc2ccccc2n1	49	i	27	i	i	i
CC1(C)S[C@@H]2[C@H](NC(=O)[C@H](N)c3ccccc3)C(=O)N2[C@H]1C(=O)OC1OC(=O)c2ccccc21 (stereo partly specified)	nt	i	nt	nt	i[18.4 µM]	nt
Cc1sc(NC(=O)COc2ccccc2)c(C#N)c1-c1ccccc1	i	i	23	i	i	i
CCN(C(=O)c1cn(-c2cccc(OC)c2)c(=O)c2ccccc12)c1ccccc1C	nt	i	nt	nt	nt	nt
Nc1cc(Cl)ccc1C(=O)OCC(=O)N1CCOCC1	i	i	21	i	i	i
CC(=O)c1ccc(OCc2cc(C(=O)NCC3CCCCO3)no2)cc1 (stereo unspecified)	46	i	25	i	i	i
O=C(CSc1nnc(-c2ccccc2Cl)o1)N1CCOCC1	93.1	i	36.0	i	i	i
CCc1nnc(NC(=O)CSc2ccc(-c3cccs3)nn2)s1	i	i	i	i	i	i
Cc1cc(CNC(=O)Cc2c(F)cccc2Cl)nn1C	34	i	18	i	i	i
CCCNC(=O)C/C(C)=N/NC(=O)C(=O)Nc1ccccn1	i	i	26	i	i	i
COc1ccc(NC(=O)CSc2nc(-c3cccs3)cc(C(F)(F)F)n2)cc1OC	nt	i	nt	nt	nt	nt
O=C(NCc1ccc2c(c1)CCO2)Nc1ccccc1	54	i	61	i	i	i
CN(C)Cc1ccccc1-c1nccc(NCc2cccs2)n1	nt	nt	nt	nt	nt	i
COC(=O)C[C@@H]1CC[C@H](NC(=O)Nc2ccc(OC)cc2)[C@@H](CO)O1	nt	nt	nt	nt	i	nt
SMILES	Shiga inhibitor	Tb PYK inh	CHX counter	LmPK inhibitor	RE007 growth inh	Giardia FBPA inh
O=C(CCBr)Nc1cccc2cccnc12	i	nt	i	nt	nt	nt
Cc1cc2[nH]c(=O)cc(-c3ccccc3)n2n1	i	i	17	i	i	?
CCC1CCCCN1CCCNC(=O)Cn1ncn2nc(-c3ccc(OC)cc3)cc2c1=O (stereo unspecified)	54.8	i	29.3	i	i	nt
COc1ccc(/C=C2\SC(=S)N(CC(=O)Nc3nnc(C)s3)C2=O)cc1	i	i	i	i	i	i
CCc1ccc(CCC(=O)Nc2ccc(C(=O)O)cc2)o1	i	i	i	i	i	nt
Cc1[nH]n(-c2ncc(-c3ccccc3)s2)c(=O)c1C(c1ccc(Cl)cc1)C(C#N)C#N (stereo unspecified)	i	i	11	i	i	i
Cc1occc1-c1nnc(SCC(=O)N2CCOCC2)o1	i	i	i	i	i	i
CCn1c(C)c(C(=O)Nc2ccc(OC)cc2)c2cc(OC)ccc21	i	i	19	i	i	i
O=C(O)c1ccccc1N/N=C\c1ccnc2ccccc12	i	i	28.3	i	i	i
